Source: PubChem BioAssay
Calls of active or inactive are those of the source.

Assays:
[1] = compound effects on lung adenocarcinoma cell viability – A549, calcein-AM fluorescence, 48 h, basal, profiling panel (AID 1162); details: higher = more signal
[2] = compound effects on differentiated 3T3-L1 adipocyte viability – cell-based, 3T3-L1 adipocytes, calcein-AM fluorescence, 48 h, basal, profiling panel (AID 1163); details: 3T3-L1 adipocytes viability, higher = more signal
[3] = compound effects on hepatocellular carcinoma cell viability – HepG2, calcein-AM fluorescence, 48 h, basal, profiling panel (AID 1164); details: higher = more signal
[4] = compound effects on multiple myeloma cell viability – MM1S, calcein-AM fluorescence, 48 h, basal, profiling panel (AID 1165); details: higher = more signal;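 also: viability of MM1S multiple myeloma cells under basal unstimulated conditions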
[5] = calcein-AM signal in unstimulated myeloma cells – cell-based, calcein-AM fluorescence, 48 h, PK04 Diversity Set, profiling panel (AID 1166); details: RPMI8226 myeloma viability, higher = more signal;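 also: cells grown under basal conditions without added stimulus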
[6] = JC-1 mitochondrial signal, unstimulated HepG2 cells – cell-based, JC-1 fluorescence, 24 h, 100 nL compound, profiling panel (AID 1167); details: HepG2 mitochondrial potential, higher = more signal
[7] = JC-1 mitochondrial signal, unstimulated adipocytes – cell-based, JC-1 fluorescence, 3T3-L1 adipocytes, 24 h, 100 nL compound, profiling panel (AID 1168); details: JC-1 mitochondrial fluorescence, higher = more signal, called active from +8 up or from −8 down
[8] = JC-1 mitochondrial signal, unstimulated myeloma cells – cell-based, JC-1 fluorescence, RPMI8226, 24 h, 100 nL compound, profiling panel (AID 1169); details: JC-1 mitochondrial potential fluorescence, higher = more signal
[9] = JC-1 mitochondrial signal, unstimulated MM1S myeloma – cell-based, JC-1 fluorescence, 24 h, 100 nL compound, profiling panel (AID 1170); details: MM1S mitochondrial potential, higher = more signal
[10] = resazurin metabolic signal in A549 cells – cell-based, resazurin fluorescence, 24 h, PK04 Diversity Set, profiling panel (AID 1171); details: A549 viability, higher = more signal, called active from +8 up or from −8 down
Also: test concentration not given here.

SMILES | z-score [1] | z-score [2] | z-score [3] | z-score [4] | z-score [5] | z-score [6] | z-score [7] | z-score [8] | z-score [9] | z-score [10]
N#Cc1ccc(NN2C(C(O)c3ccc(F)cc3)C=CC3C(=O)N(c4ccccc4)C(=O)C32)cc1 (stereo not given) | -0.518 | -0.877 | 0.211 | -0.453 | -1.33 | -1.58 | -0.311 (inactive) | 0.321 | 0.153 | 0.133 (inactive)
C=CCC(OC(C)=O)[C@@H]1[C@@H](N(Cc2ccc(-c3ccccc3)cc2)C(=O)Cc2ccc(F)cc2)c2cc(OCCCO)ccc2N1C(=O)Cc1ccc(OC)cc1 (stereo not given in full) | 0.178 | 0.0992 | 0.833 | 0.399 | -0.279 | 1.69 | -1.02 (inactive) | -0.112 | -0.362 | 0.084 (inactive)
COCCOC(=O)N1C(=O)[C@@]2(c3cc(C#CC4=CCCCC4)ccc31)[C@H](C(N)=O)[C@H]1C(=O)O[C@H](c3ccccc3)[C@H](c3ccccc3)N1[C@@H]2c1ccccc1OCCO | -2.23 | 0.619 | -3.63 | -3.29 | -3.99 | -2.49 | 2.7 (inactive) | -0.819 | -1.6 | -2.57 (inactive)
CCCCCCCCCCC(O)C1C=CC2C(=O)N(C)C(=O)C2N1NC(=O)OC(C)(C)C (stereo not given) | -3.85 | 0.0766 | -5.09 | -3.91 | -4.14 | -3.31 | -0.464 (inactive) | -0.946 | -2.37 | -3.67 (inactive)
C=C(C)[C@@H]1CC=C(C(O)C2C=CC3C(=O)N(c4ccccc4)C(=O)C3N2Nc2ccccc2F)CC1 (stereo not given in full) | -0.644 | -0.466 | 0.27 | -2.18 | 0.123 | -1.05 | -1.74 (inactive) | -0.872 | -0.043 | -0.35 (inactive)
CC(C)[Si](C#CCCCC#N)(O[C@H](c1ccccc1)c1cn([C@H](CO)Cc2ccccc2)nn1)C(C)C | 0.773 | -0.0379 | -0.0933 | 0.172 | 0.231 | 0.0258 | -0.393 (inactive) | 0.266 | -1.47 | 0.723 (inactive)
COc1ccc([Si](C)(C)[C@@H]2[C@@H](CCn3cc([C@H](O)c4ccccc4)nn3)O[C@]3(C(=O)N(Cc4ccc(N5CCC5=O)cc4)c4ccccc43)[C@H]2C)cc1 | 0.388 | 1.05 | 0.944 | 0.738 | -0.23 | 1.63 | 1.9 (inactive) | -0.0445 | -0.855 | 0.668 (inactive)
COC(=O)[C@@]1(Cc2ccc(F)cc2)[C@H]2c3cc(C(=O)N(C)C)n(CCc4ccc(O)c(OC)c4)c3C[C@H]2CN1C(=O)c1ccccc1 | 0.558 | -0.306 | 0.364 | -0.254 | -0.364 | -0.27 | -0.763 (inactive) | -0.266 | 0.564 | -0.905 (inactive)
COc1ccc([Si](C)(C)[C@H]2[C@H](CCO)O[C@@]3(C(=O)N(Cc4cccc(N5C(=O)COc6ccccc65)c4)c4ccccc43)[C@@H]2C)cc1 | -0.533 | 0.167 | -4.12 | -2.21 | -3.93 | 0.0559 | 1.93 (inactive) | -1.05 | -1.5 | -2.14 (inactive)
CCCCCCc1nc(-c2cc(C)c(OC)c(C)c2)c(C)c2c1[Si](C(C)C)(C(C)C)OC2 | -0.499 | 1.66 | -0.289 | -2.84 | -1.44 | 0.797 | 0.354 (inactive) | -0.18 | -1.6 | 0.197 (inactive)
C=CCC(OC(C)=O)[C@@H]1[C@@H](N(Cc2cc3ccccc3o2)C(=O)c2ccc(C)cc2)c2cc(OCCCO)ccc2N1C(=O)Cc1ccc(OC)cc1 (stereo not given in full) | 1.09 | 0.426 | 0.979 | -0.143 | 0.166 | 2.52 | 0.235 (inactive) | 0.83 | 0.449 | 0.951 (inactive)
CN1C(=O)C2C=CC(C(O)C#Cc3ccccc3)N(Nc3ccccc3)C2C1=O (stereo not given) | -1.12 | -0.341 | -0.255 | -1.05 | -0.398 | -1.36 | 0.39 (inactive) | -1 | -1 | 0.699 (inactive)
C=C(C)C1CCC(C(O)C2C=CC3C(=O)N(C)C(=O)C3N2N2CCCCC2)CC1 (stereo not given) | -1.25 | -1.16 | -0.774 | -0.683 | -0.665 | -1.38 | -1.53 (inactive) | 0.887 | -0.31 | 0.262 (inactive)
COC(=O)[C@@]1(Cc2ccc(OC)cc2)[C@H]2c3cc(C(=O)N4CCCC4)n(Cc4c(-c5ccccc5)noc4C)c3C[C@H]2CN1C(=O)c1ccccc1 | -0.893 | -0.451 | -0.176 | -2.72 | -4.68 | 0.128 | -0.732 (inactive) | -0.774 | -1.52 | 0.356 (inactive)
COc1ccc(NC(=O)O[C@H]2[C@H](OC(=O)Nc3ccccc3)[C@@H](OC(=O)Nc3ccccc3)[C@@H](OC)O[C@@H]2CO)cc1 | -1.42 | 0.635 | -1.17 | -1.18 | -2.26 | -0.107 | -0.261 (inactive) | -0.765 | -1.06 | -2.97 (inactive)
O=C1OCCC=C[C@H]2OC34C=CCN(Cn5nnc6ccccc65)C(=O)[C@H]3N(CCCCCCO)C(=O)[C@@H]4C12 (stereo not given in full) | 0.16 | -0.808 | -0.381 | 1.78 | -0.264 | 0.515 | 0.256 (inactive) | -0.137 | -0.5 | -0.356 (inactive)
C=C(COC)/C(=C/C[C@H](OC(C)=O)c1ccc(OCCO)cc1)c1cc(C(=O)OC)ccc1OC | 1.82 | 0.852 | 0.883 | -1.01 | 0.598 | 2.6 | 1.57 (inactive) | 0.0179 | -0.444 | 1.47 (inactive)
[N-]=[N+]=Nc1ccccc1C[C@]1(C(=O)N2CCOCC2)N=C(c2ccc(OCCCO)cc2)O[C@H]1c1ccccc1 | 0.375 | 0.854 | 1.58 | -0.35 | -0.911 | 1.99 | 1.18 (inactive) | -1.18 | -0.438 | 0.0917 (inactive)
COC(=O)[C@H](Cc1ccccc1)N1CC(/C=C/C2CC2)=C[C@H]1[C@H](O)Cc1ccccc1 | 0.13 | -0.0604 | -0.551 | -3.38 | -3.98 | -2.09 | 0.128 (inactive) | -1.19 | -3.06 | -0.395 (inactive)
NCCCCCNC(=O)[C@@H]1C[C@@H]2C(=O)NCC(=O)N2[C@@H]1c1cccc(OCCO)c1 | -0.507 | 1.11 | -0.531 | -0.686 | -0.947 | 1.5 | -0.298 (inactive) | 0.00435 | 0.53 | -0.505 (inactive)
COc1cc2c(cc1OC)CN(C(=O)[C@@H]1[C@H]3C(=O)O[C@H](c4ccccc4)[C@H](c4ccccc4)N3[C@H](c3ccc(OCCO)cc3)[C@@]13C(=O)Nc1ccc(C#CC4(O)CCCCCC4)cc13)CC2 | 2.93 | 1.72 | 0.988 | -0.0788 | 0.792 | -0.555 | 0.601 (inactive) | -0.831 | -1.3 | 0.36 (inactive)
COc1ccc(-c2nc(-c3ccccc3)c3c(c2C)CO[Si]3(C(C)C)C(C)C)cn1 | -0.0364 | -0.628 | -0.292 | -1.03 | -3.63 | -0.922 | -1.72 (inactive) | -0.443 | -0.294 | 1.95 (inactive)
CN(C)c1ccc(C(O)C2C=CC3C(=O)N(c4ccccc4)C(=O)C3N2Nc2ccc([N+](=O)[O-])cc2)cc1 (stereo not given) | -0.455 | -1.25 | 0.583 | -0.676 | -0.215 | -1.01 | -2.19 (inactive) | -0.296 | -0.907 | -0.272 (inactive)
C[C@H]1NC(=O)[C@@]23C(=O)N[C@@H](Cc4ccccc4)C2[C@H](C)[C@@]2(C)O[C@H]2C3/C=C/C/C=C\CNC(=O)[C@H](Cc2ccccc2)NC1=O (stereo not given in full) | -0.518 | 0.76 | -0.607 | 0.401 | -0.45 | 0.88 | -0.588 (inactive) | 0.331 | 1.02 | 0.0548 (inactive)
N#Cc1ccc(C(O)C2C=CC3C(=O)N(c4ccccc4)C(=O)C3N2Nc2ccccc2)cc1 (stereo not given) | -0.26 | 0.744 | -0.638 | 0.41 | -0.153 | -0.651 | 0.693 (inactive) | 0.173 | -0.482 | -1 (inactive)
C=C[C@@H](COC(C)=O)N(C(=O)OC(C)(C)C)S(=O)(=O)c1ccc(Br)cc1 | 1.82 | 0.104 | 0.469 | 0.867 | 0.643 | 0.515 | 0.122 (inactive) | -0.212 | -0.624 | -0.586 (inactive)
O=C(CS)NCCCCCNC(=O)[C@@H]1C[C@@H]2C(=O)N3CCC[C@H]3C(=O)N2[C@@H]1c1cccc(OCCO)c1 | -0.174 | 0.195 | 0.451 | -0.304 | -0.799 | 0.266 | 0.0369 (inactive) | -0.00798 | 0.305 | -0.61 (inactive)
CC(C)(C)OC(=O)CC[C@]1(C(=O)NCC(O)CO)N=C(c2ccc(OCCCO)cc2)O[C@H]1c1ccccc1 (stereo not given in full) | 0.156 | 0.833 | 0.135 | 0.709 | 0.0887 | 0.52 | -0.24 (inactive) | -0.963 | 0.437 | 0.489 (inactive)
